HEK cytotox: Cytotoxic Profiling in HEK 293 Cell Line of Diverse Libraries Using Quantitative High-Throughput Screening. HEK 293 viability, ATP luminescence (CellTiter-Glo), 48-72 h. Potency, µM (titrated, usually from 115 µM), for the others: at the top dose activity change, negative = cytotoxicity, hits mostly inhibitors. AID 1345083, 2018. 94,000 tested, 6.6% active; further: nearly all actives have a fitted effect of over 60% in size
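HEK 293 cells seeded at 250 cells/well were exposed to compound for 48 or 72 hr at 37 degree Celsius. Viability taken as ATP content by CellTiter-Glo luminescence.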
3T3 cytotox: Cytotoxic Profiling in NIH 3T3 Cell Line of Diverse Libraries Using Quantitative High-Throughput Screening | NIH 3T3 viability, CellTiter-Glo ATP luminescence, 48-72 h | Potency, µM (titrated, usually from 96.7 µM), for the others: at the highest dose activity change, negative = cytotoxicity, hits mostly inhibitors | 94,000 tested, 4.3% active | AID 1345082, 2018; further: nearly all actives have a fitted effect of over 55% in size
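NIH 3T3 cells at 400 cells/well received 23 nL of compound by pintool and were incubated 48 or 72 h at 37 °C. Viability was read as ATP-coupled CellTiter-Glo luminescence.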
FLuc inh: Firefly luciferase inhibition profiling of diverse chemical library using quantitative high-throughput screening. Luciferin 4-monooxygenase (Photinus pyralis), P08659. purified P. pyralis luciferase, luminescence, biochemical. Potency, µM (doses to about 115 µM), usual class: inhibitors. 76,000 tested, 2.5% active. AID 1347043, 2019; further: nearly all actives have a fitted effect of over 65% in size
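Purified 10nM P. pyralis luciferase with 10uM D-luciferin and 10uM ATP in 50mM Tris acetate pH 7.5, 10mM Mg acetate, 0.01% Tween-20, 0.05% BSA. qHTS titration; luminescence read by CCD imager.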
NPR1 antag: Natriuretic polypeptide receptor (hNpr1) antagonism - Primary qHTS | HEK293 hNpr1 GloSensor cGMP, ANP-stimulated luminescence | 76,000 tested, 1.6% active | Atrial natriuretic peptide receptor 1 (Homo sapiens), P16066 | AID 1347048, 2019 | Potency, µM (highest dose often 46.3 µM), for inactives: at the top dose activity change, negative = inhibition, hits mostly inhibitors; calls by dose curve; further: nearly all actives have a fitted effect of over 60% in size
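Compound pre-incubated 30 min at room temperature on GloSensor-loaded HEK293 cells stably carrying hNpr1 and the pGS-40F cGMP biosensor. Stimulation uses hNppA at 0.1 nM final; luminescence is taken at baseline and 20 min post-agonist.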
The depositor's hits bear a star; [ ] = remark or other dose. A selection: hits, their analogues and other compounds. The true share with any hit is near 11%. Unless noted, the call rests on the fitted dose curve; in most records, active means well fitted curve in the direction sought with a large enough effect; inconclusive means small, poorly fitted or top-dose-only effect, or another doubt; inactive means no such curve, though single readings can be large; an effect the other way counts as inactive or inconclusive. On the % scale 0 is the no-effect control and ±100 the full control effect; potency means the concentration at half of the fitted maximal effect.

For COc1cccc(C(=O)N2CCC(c3n[nH]c(=O)n3-c3ccc(C)cc3)CC2)c1 the results were HEK cytotox -5.5%, 3T3 cytotox 35.5µM*, FLuc inh inactive and NPR1 antag 3.0%.
For CN1CCC(NC(=O)C(C)(C)Oc2nn(Cc3cccc(Cl)c3)c3ccccc23)CC1 the results were HEK cytotox 39.8µM*, 3T3 cytotox 31.6µM*, FLuc inh inactive and NPR1 antag -26.1%[70.6 µM].
For O=C(Cn1ccc2ccccc2c1=O)N1CCCOC(Cn2cccn2)C1 (centres undefined) the results were HEK cytotox -5.0%, 3T3 cytotox 1.7%, FLuc inh inactive and NPR1 antag 3.3%.
`Cc1cccc(OCC2(CNC(=O)c3cc(C)nn3C)C[C@@H](O)[C@@H](O)C2)n1` (some centres undefined) gave HEK cytotox -23.6%[172 µM], 3T3 cytotox -32.2%[138 µM], FLuc inh inactive and NPR1 antag -0.9%[70.6 µM].
CCOC(=O)C1CCN(C(=O)C2CCCN(Cc3cccc(-c4ccsc4)c3)C2)CC1 (centres undefined) was read as HEK cytotox 35.5µM* and 3T3 cytotox inconclusive.
Screening O=C1CC2(CCN(C(=O)C3CCN(C(=O)NC4CCCC4)CC3)CC2)Oc2ccccc2N1 returned HEK cytotox inconclusive and 3T3 cytotox -14.7%.
`COc1ccc(-c2noc([C@@H]3C[C@@H](O)CN3Cc3ccc(F)cc3)n2)cc1` gave HEK cytotox inconclusive, 3T3 cytotox -16.7%[174 µM], FLuc inh 44.7µM* and NPR1 antag -9.5%[70.6 µM].
Screening CN1CCC(C(=O)N2Cc3ccccc3CC3(CCCN(CC4CCNCC4)C3)C2)CC1 (centres undefined) returned HEK cytotox inactive and 3T3 cytotox inactive.
`CN(C)c1cccc(C(=O)NCC2CCN(c3cc(-c4ccc(F)cc4)[nH]n3)CC2)c1` gave HEK cytotox inconclusive, 3T3 cytotox inconclusive, FLuc inh inconclusive and NPR1 antag -22.1%.
Screening Cc1ccc(C(=O)NC2CCN(c3nccc(Nc4ccccc4F)n3)CC2)cc1 returned HEK cytotox 22.4µM* and 3T3 cytotox inconclusive.
`COCC(=O)N1CCC(N2C(=O)c3c(c(C)nn3-c3ccccc3)C2C(C)C)C1` (centres undefined) gave HEK cytotox -2.9% and 3T3 cytotox -17.0%.
`Cc1cc(Cl)ccc1S(=O)(=O)N1CCC(n2cnnc2C)CC1` gave HEK cytotox -4.8%, 3T3 cytotox -16.4%, FLuc inh inactive and NPR1 antag -1.8%.
For CN(C)c1ccc(-c2nnc([C@H]3CCN(CC4CCCCC4)C3)o2)cc1 the results were HEK cytotox 100µM*, 3T3 cytotox inconclusive, FLuc inh inconclusive and NPR1 antag 0.1%[70.6 µM].
For Cc1ccc(C(=O)NCCn2cccc2-c2nc(-c3ccccc3)no2)cc1 the results were HEK cytotox -0.9%, 3T3 cytotox -16.4%, FLuc inh 0.891µM* and NPR1 antag -1.7%.
CN(C)C(=O)c1ccc(-c2cc(NC3CCCC3)nc3[nH]ccc23)o1 was read as HEK cytotox 44.7µM*, 3T3 cytotox inconclusive, FLuc inh inconclusive and NPR1 antag 5.8%.
Screening CCn1ccc(C(=O)NC2CCN(c3cc(-c4ccccc4)[nH]n3)CC2)n1 returned HEK cytotox -11.7%, 3T3 cytotox inconclusive, FLuc inh inconclusive and NPR1 antag -9.8%.
For O=C(c1ccc(F)cc1F)N1CCC(Cc2nc(-c3cnccn3)no2)CC1 the results were HEK cytotox -6.1%, 3T3 cytotox -9.0%, FLuc inh inactive and NPR1 antag -2.3%.
Screening O=c1[nH]c(N2CCOCC2)nc2c1CCN(Cc1ccccc1C(F)(F)F)CC2 returned HEK cytotox inconclusive, 3T3 cytotox -11.6%, FLuc inh inactive and NPR1 antag 3.8%.
`Cc1noc(-c2ccco2)c1C(=O)NCCC(c1ccccc1)c1ccccc1` gave HEK cytotox 39.8µM*, 3T3 cytotox inconclusive, FLuc inh inactive and NPR1 antag -13.9%.
For O=C(NCc1cccc(C(F)(F)F)c1)C1CCN(c2ccnc3ccnn23)CC1 the results were HEK cytotox 35.5µM* and 3T3 cytotox inconclusive.

Source: PubChem BioAssay (National Center for Advancing Translational Sciences (NCATS))
